Experimental data reported in the supplement of paper PMC6555819.

Each sequence was assayed on THRa homodimer (NR concentration 90 nM) (assay: PBM binding z-score (relative to random genomic background probes); higher = stronger binding; sequences stand for … in GC…GCGATTGACAGCGTAGAATGAAGG).
Outline: (§1)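 Random background probes are the reference for binding z-scores. These scores derive from regression-normalized fluorescence on custom Agilent 4×180K protein-binding microarrays incubated 1 h with ligand-free nuclear receptor dimers. Binding was detected with antibodies against each partner (one per run).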

Row | Sequence | PBM binding z-score
1 | TAAATGAGGTTATAAGATCAGGGAACGTTGCAAA | 0.348
2 | TCGAGTACGTTACCAATGGGGCATTCAGCTTTCT | -0.201
3 | CCGACTGGGGCAAGGTTACCAGAACGCACAGCCA | -0.142
4 | CCTACTGGGCCAAAGGTCATTAATTCCAATGCTC | 0.695
5 | ATATATAGGTTAGCTGGGGTCATTCAGACTAGGC | 3.63
6 | ATATGTAGGTTACATCCGGGTCATTCAAGCTATG | 2.61
7 | CCTACTTGGCCATTCAGAGGTCATTGATCATATG | 1.66
8 | GATACAGGGTCAGCTAGAGGCCAGACTATGGAAA | 0.411
9 | CCTCCTGGGCCAAGGTCATTGATCAGTCAAAGCA | 2.34
10 | GCTATTAGTTGCAAGGGCAACCGAATGATTCTCG | 0.326
11 | ACTATTAGTTGACTTAGGGCTACCGATACGACGC | 0.349
12 | TCATATAGGTAAATGCTAGGTGAAAATCCGATCT | 0.427
13 | TCTAGTTGGTCAAAGGTAACACACTCGAAATGCG | 0.935
14 | AGAACGAGGGCACGCTGAGTTGATAGTAGAGTAG | 0.0891
15 | ACAGACAGGTGATGAGGGTAACTCAGGCTATCAT | 0.561
16 | GCGACTGGGGCATCAGCAGGTTGCCATAACTTAA | -0.582
17 | TCAGACAGGTAAAGGTAACTCAGGTACGCAGTCG | 0.705
18 | ATCGAAAGGTCGACGATGTGAGTATACACCGTTT | -0.483

Each sequence was assayed on VDR homodimer (NR concentration 270 nM) in the same assay as above.
Outline: as §1

Row | Sequence | PBM binding z-score
19 | CGTGAAAGTTCAAGGTAACGTAACAGAAAGCAGC | 3.01
20 | CCGACTGGGGCAAAGATTACCATACTCAGTACGA | -0.37
21 | TCTCGGAGGACGCGAAGGTCAGAGCTTTCCAGAG | 0.488
22 | ATATGTAGGTTATCGGGTCAGTCAGTTTGCGCAT | 2.46
23 | CATACTAGGTCACGAAAGGTCAAAGTCGAATGAC | 4.71
24 | TGAATGAGGTTAAAGATCAGGGAACGTGGCGTCG | 0.484
25 | GTACCAAGGTCAATAGGTCGTTGATGAGTAGGCG | 2.55
26 | TGTCAAGGTTCAAAGGTAACGTAAGTATCCACAC | 4.49
27 | TCTAGGTGGTCAAAGGTCACACACTCGAAATGCG | 2.4
28 | ACAGACAGGTGAGGAAGGTAACTCAGGCTATCAT | -0.55
29 | TCGAGTAGGTTAGTCGGGGCACTCAGCCAACATA | 0.195
30 | CGTCAAATTTCAACTAAGGTAACGTAAAGCACGC | 0.604
31 | AGTCAAAGTTCATCTAGGTTACGTAAGATATGCT | 6.02
32 | AGTCAAAGTTCAGGAAGAGGTAACGTAAAGCACG | 1.81
33 | CAGCCTAGGTTAGGGCCAGTATAGGAGGAACGTT | -0.636
34 | GCGACTGGGGCATCATCAGGTTACCATAACTTAA | 0.0657
35 | TCTTGTAGTTCAATAGAGGTTAAGAAAGTGCGCT | 1.59
36 | TCTTGTAGATCAGCAGTTTAAGAAAGCTGGCCAA | 0.0603
37 | AGAATGAGGTTATTAAGATTAGGGAATTGCGGTC | 1.29
38 | TCGAGTAGGTTAGTCGGGGCTTTCAGCCAACATA | -0.862

Row | Sequence | PBM binding z-score
39 | GGCACGAGGGCAAGTTGATAGCAGAGTTTGATGG | 1.58
40 | ATAGAAAGGTCGTGAGGTGAGTATACAGAAAGGC | 1.31
41 | TAAATGAGGTTATAAGATCAGGGAACGTTGCAAA | 0.859
42 | TCGAGTACGTTACCAATGGGGCATTCAGCTTTCT | 1.2
43 | CCGACTGGGGCAAGGTTACCAGAACGCACAGCCA | -0.475
44 | CCTACTGGGCCAAAGGTCATTAATTCCAATGCTC | 2.77
45 | ATATATAGGTTAGCTGGGGTCATTCAGACTAGGC | 5.64
46 | ATATGTAGGTTACATCCGGGTCATTCAAGCTATG | 2.99
47 | CCTACTTGGCCATTCAGAGGTCATTGATCATATG | 3.32
48 | GATACAGGGTCAGCTAGAGGCCAGACTATGGAAA | 0.781
49 | CCTCCTGGGCCAAGGTCATTGATCAGTCAAAGCA | 3.08
50 | GCTATTAGTTGCAAGGGCAACCGAATGATTCTCG | 0.363
51 | ACTATTAGTTGACTTAGGGCTACCGATACGACGC | 0.385
52 | TCATATAGGTAAATGCTAGGTGAAAATCCGATCT | 0.374
53 | TCTAGTTGGTCAAAGGTAACACACTCGAAATGCG | 0.995
54 | AGAACGAGGGCACGCTGAGTTGATAGTAGAGTAG | 1.95
55 | ACAGACAGGTGATGAGGGTAACTCAGGCTATCAT | -0.088
56 | GCGACTGGGGCATCAGCAGGTTGCCATAACTTAA | -0.425
57 | TCAGACAGGTAAAGGTAACTCAGGTACGCAGTCG | 0.388
58 | ATCGAAAGGTCGACGATGTGAGTATACACCGTTT | 0.438
